Source: PubChem
Most compounds without a hit are left out; they make up all but 0.86% or so of the library.
TAR Tat displ = HIV-1 TAR-Tat binding disruption. z-score (concentration not given with the values). 100,000 compounds, 0.6% hits. AID 1259389. HIV-1 TAR RNA, Tat peptide displacement FRET; hits give high values; active = z-score of 3 or more in at least 2 runs
CDC25B CDK2 inh = human CDC25B-CDK2/CyclinA binding inhibition; 94,000 compounds, 0.72% hits; z-score (concentration not given with the values); HTRF CDC25B-CDK2/CyclinA binding, anti-His/anti-Flag; hits give high values; P30305+P24941; in the data active = z-score above about 3.2
* marks the source's active call; other numbers are inactive results; · = not tested or not shown; ! = not active in a repeat.

SMILES | TAR Tat displ | CDC25B CDK2 inh
CCCCC1(C)OC(=O)C(=Cc2cc3c(cc2[N+](=O)[O-])OCO3)C(=O)O1 (stereo not given) | · | 20*
O=C(CCc1nc2sc3c(c2c(=O)[nH]1)CCCCC3)N1CCC(Cc2ccccc2)CC1 | 4.3* | ·
COc1ccc(-c2nc3n(n2)C2(CCCCC2)[C@@H]2CCCC[C@@H]2N3)cc1 | -0.03 | -0.71
COc1cccc(CC2C(=O)Nc3ccccc32)c1 (stereo not given) | -0.79 | -0.8
CC1=C(C#N)C(=O)NC(=O)/C1=C\c1ccc(-c2ccccc2)o1 | · | -5.6
O=C(CCc1nc2sc3c(c2c(=O)[nH]1)CCCCC3)NC1CCCCC1 | -0.45 | ·
COc1cc(C(=O)Nc2ccccc2C(=O)Nc2ccccc2)cc(OC)c1OC | · | -0.97
CCc1nnc(NC(=O)Cc2coc3cc(C)cc(C)c23)s1 | 1 | 0.14
COc1ccc(N2CSC3=C(C#N)C(c4cccc(OC)c4OC)CC(=O)N3C2)c(OC)c1 (stereo not given) | -0.92 | 5.7*
Nc1c(-c2nc(-c3ccccc3)cs2)c2ccccn2c1C(=O)c1cccs1 | 0.36 | 25*
COc1ccc2c(c1)Cc1sc(NC(=O)c3ccc(OC)c(Br)c3)nc1-2 | 0.6 | 19*
COc1cccc(C2CC(=O)N3CN(c4ccc(N(C)C)cc4)CSC3=C2C#N)c1 (stereo not given) | -1.3 | 7.2*
O=C(c1ccc2c(=O)n3c(nc2c1)CCCCC3)N1CCOCC1 | · | -1.8
O=c1ccc(-c2ccc(S(=O)(=O)Nc3ccc(Br)cc3F)o2)n[nH]1 | 18* | ·
O=S(=O)(NCc1nc(-c2ccc(Cl)cc2)no1)c1ccc(F)cc1 | 1 | 2.8
COc1ccc(CN2CSC3=C(C#N)C(c4ccc(OC)cc4)CC(=O)N3C2)cc1 (stereo not given) | 2.3 | 6.3*
COCCNc1cc(N2CCCCC2)c2noc3c2c1C(=O)c1ccccc1-3 | 8.1* | 1.7
O=C(O)c1ccc(Nc2cc(N3CCOCC3)c3noc4c3c2C(=O)c2ccccc2-4)cc1 | 32* | 11*
COc1cccc(-c2noc(-c3ccc(OC)c(OC)c3)n2)c1 | 1.6 | -2.1
COc1ccc(-c2n[nH]c3c2C(c2cccc(O)c2)N(C)C3=O)cc1 (stereo not given) | -0.6 | -0.82
CCOC(=O)[C@@H]1Nc2ccc(C(=O)O)cc2[C@@H]2C=CC[C@H]12 | 17* | 15*
CCOc1ccccc1N1CC(O)=C(c2nc3ccccc3n2C)C1=N | 0.53 | -1.8
COc1cccc2oc(-c3ccccc3)cc(=O)c12 | 1.4 | ·
Cc1ccc(S(=O)(=O)OC[C@H]2O[C@@H](n3cnc4c(=O)[nH]c(NC(=O)C(C)C)nc43)CC2O)cc1 (stereo not given in full) | · | 1.8
O=C1N(c2ccc(F)cc2)C2CS(=O)(=O)CC2N1c1cccc(Br)c1 (stereo not given) | 1 | -1.1
SMILES | TAR Tat displ | CDC25B CDK2 inh
CCOC(=O)c1sc(=S)n(-c2ccc(C)cc2)c1N | 1.4 | ·
O=c1[nH]c(=S)[nH]c2sc3c(c12)CCCC3 | · | -3.3
CCOc1ccc(C2CC(=O)N3CN(CCO)CSC3=C2C#N)cc1 (stereo not given) | 1.3 | 0.17
CSc1ccc(C2C(C#N)=C(N)Oc3c2ccc2ccccc32)cc1 (stereo not given) | -0.49 | -0.13
NC(c1ccc(F)cc1)c1nnc(-c2ccccc2)o1 (stereo not given) | 1.6 | -2
Cc1nn2c(=O)cc(COc3cccc(C)c3C)nc2s1 | -0.75 | -1
O=c1c(O)c(-c2ccccc2)oc2cc(O)cc(O)c12 | 1.1 | ·
NC(C(=O)O)C1CCCCC1 (stereo not given) | · | -0.39
Cc1ccc(C)n1-c1cc(C(=O)O)ccc1Cl | · | 1.5
CC(C)COc1ccc2c(c1)c1c3n2CCNC3CCC1 (stereo not given) | · | -3.1
CCCCNC(=O)Cn1cnc2onc(C(=O)OCC)c2c1=O | 1.2 | ·
CCOC(=O)c1ccc2c(c1)[C@@H]1C=CC[C@@H]1[C@H](c1ccc(C(=O)OC)cc1)N2 | 0.76 | 0.35
C=CCOc1ccc(-c2nc3c(c(=O)[nH]2)Cc2cccc(OC)c2O3)cc1 | 2.1 | -0.72
O=C(O)/C=C/c1ccc(O)c(O)c1 | 5.3 | -1.6
Cc1ccc2c(c1)nc(-n1nc(C)cc1C)c1nncn12 | · | -2.1
O=c1cc(CSc2nnc(-c3ccccc3F)o2)nc2sc3c(n12)CCCC3 | 0.17 | -1.1
CC(C)(C)c1ccc(C2c3c(-c4ccccc4O)n[nH]c3C(=O)N2Cc2ccco2)cc1 (stereo not given) | 1.1 | -1.9
O=c1cnnc(Nc2ccc3c(c2)OCCO3)[nH]1 | 2 | -1.3
CC1O[C@@H](Oc2c(-c3ccc(O)c(O)c3)oc3cc(O)cc(O)c3c2=O)[C@H](O)[C@H](O)[C@H]1O (stereo not given in full) | 2.8 | ·
Cn1c(=O)c2c(-c3ccccc3Br)n(-c3ccccc3N)cc2n(C)c1=O | 2.5 | 0.87
COc1ccc(C2CC(=O)N3CN(c4ccc(CCO)cc4)CSC3=C2C#N)cc1 (stereo not given) | 0.63 | 6*
O=C(O)CNc1ncnc2sc3c(c12)CCCC3 | · | -1.5
Cc1c2c(=O)n(-c3nc4ccccc4s3)nc-2cc(O)n1CCc1c[nH]c2ccccc12 | 9.2* | 2
O=C(c1cccs1)C(O)c1cccs1 (stereo not given) | -0.77 | 13*
COc1ccc(-c2oc3cc(O[C@H]4O[C@H](CO)[C@@H](O)[C@H](O)[C@H]4O)c(OC)c(O)c3c(=O)c2OC)cc1O | 2.3 | ·
SMILES | TAR Tat displ | CDC25B CDK2 inh
O=c1[nH]c2ccc(S(=O)(=O)N3CCN(c4cccc(Cl)c4)CC3)cc2[nH]c1=O | 20* | 16
Cc1oc2ncnc(N3CCOCC3)c2c1C(=O)Nc1ccc(Cl)cn1 | 1.2 | ·
CCN1C(=O)c2cccc3c(NC(=O)c4ccc(Cl)s4)ccc1c23 | · | 16*
O=S(=O)(CCN(C1CC1)S(=O)(=O)c1ccc(C2CCCCC2)cc1)N1CCNCC1 | 2.9 | ·
CCN(CC)C(=O)CSc1nc2nc(C)cc(C)c2c(=O)[nH]1 | · | 0.19
CCOC(=O)c1cn2c3c(ccc(Cl)c3c1=O)OC(C)C2 (stereo not given) | 17* | ·
COC(=O)c1ccc(C2Nc3ccc(OC)cc3C3C=CCC32)cc1 (stereo not given) | 0.02 | -0.39
NC(=O)CCc1nc(-c2ccco2)no1 | 1.4 | -1.2
CN(CCO)c1cc(NCc2ccco2)c2c3c(onc13)-c1ccccc1C2=O | -5.3 | -1.2
CCN1CCN(c2cc(Nc3ccc4c(c3)OCO4)c3c4c(onc24)-c2ccccc2C3=O)CC1 | 1.1 | 1.2
N#CC1=C2SCN(CCc3ccccc3)CN2C(=O)CC1c1cccs1 (stereo not given) | -0.38 | 3.7*
COc1cc2c3c(c1OC)C1(C=CC(=O)C=C1)CC3N(C)CC2 (stereo not given) | -3 | 8.3*
Cc1nc(-c2cccs2)c(CC(=O)N2CCCC2)s1 | -0.62 | -1.3
O=C(Cn1c(=O)c2cccn2c2cccnc21)NC1CCCCC1 | 0.8 | ·
O=C(Nc1ccc(Br)cc1)Nc1nnc(N2CCCCC2)s1 | -0.98 | -0.16
O=C(O)c1cc(-c2cn[nH]c2-c2ccccc2)nc2ccc3ccccc3c12 | · | 22*
COc1ccc(-c2nc3ncccn3c2NCc2ccccc2)cc1 | 0.34 | ·
O=C(c1cccs1)N1CCN(CCN2C(=O)c3cccc4cccc(c34)C2=O)CC1 | 1.1 | 12*
CC(C)C(=O)Nc1c(C(=O)N(Cc2ccco2)CC2CCCO2)oc2ccccc12 (stereo not given) | 0.94 | ·
O=C(NCCCN1CCCCC1)C1CCCN(c2nnc(N3CCCC3=O)s2)C1 (stereo not given) | 1.9 | -3.8
